The values that follow come from PubChem BioAssay (NCATS).

Where “and” joins values, the source holds several entries; their conditions need not be identical. Equal entries are not always repeated. Values without a mark were called inactive. Records with an inconclusive call do not appear. Calls of active or inactive are those of the source. Unless noted, calls follow the shape of the dose curve; as a rule, active = well fitted curve in the direction sought with a large enough effect; inconclusive = small, poorly fitted or top-dose-only effect, or another doubt; inactive = no such curve, though single readings can be large; an effect the other way counts as inactive or inconclusive. A value given as a limit tells only on which side of the number the result lay.

Assay [1] is described as follows: Cell Viability - HepG2 (AID 433; calls by dose curve;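 also: potency is read from the fitted curve at half-maximal effect; cells exposed to compound for 40 hours; potency for ATP loss meaning cytotoxicity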). The following applies: qHTS. The essentials: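 ATP luminescence (CellTiter-Glo) after 40 h compound exposure, 37 °C, HepG2, 1500 cells/well, complete medium. Normalized: DMSO = basal, 100 uM tamoxifen = 100% inhibition. AC50 via standard Hill equation.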
A short description of assay [2]: Cell Viability - NIH 3T3 (AID 541).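 Also: cells exposed to compound for 40 hours; nearly all actives have a fitted effect of over 25% in size.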 Also: potency is read from the fitted curve at half-maximal effect.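 As to activity change, negative = cytotoxicity: plate controls were DMSO alone for no effect and tamoxifen positive control for full effect.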 The following applies: NIH 3T3 cell viability, qHTS; activity change, negative = cytotoxicity: at 92.2 µM (top of the series). The essentials: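 AC50 values reflect concentration-dependent loss of intracellular ATP in NIH 3T3 cells after 40 hr treatment in complete culture medium, quantified by luciferase-based luminescence.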

Assay [3] can be described thus: Cell Viability - Renal Proximal Tubule (AID 545).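 Also: cells exposed to compound for 40 hours; nearly all actives have a fitted effect of over 40% in size.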 The following applies: renal proximal tubule cells viability; series mostly up to 91.7 µM. The essentials:
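Rat kidney proximal tubule cells, freshly isolated; 1000 cells/well, 5 hr settle, compound 40 hr 37 °C. CellTiter-Glo 20 min RT, luminescence read. AC50 by standard Hill fit.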

Assay [4] can be described thus: Cell Viability - Mesenchymal (AID 546).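 Also: cells exposed to compound for 40 hours before reading.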 The following applies: mesenchymal cells viability, qHTS; series mostly up to 91.7 µM. The essentials: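 Human kidney mesenchymal cells from normal renal glomeruli, 1000 cells/well, rested 5 hr at 37 °C, then treated 40 hr at 37 °C in complete medium. Cellular ATP read by CellTiter-Glo luminescence; AC50 from Hill-equation fits.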
(In qHTS, concentration-response curves come from the screen itself.)

Assay [5] can be described thus: Cellular Toxicity (caspase-3) HUV-EC-C (AID 656). Particulars: HUV-EC-C cells, caspase-3 activation (apoptosis), vehicle = 0, 100 µM tamoxifen = 100%; series mostly up to 92.2 µM. The essentials: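 Luminescent caspase-3/7 activation (aminoluciferin substrate cleavage) in HUV-EC-C cells after 16 hr compound exposure, 37°C. Signal normalized to DMSO basal and 100 uM tamoxifen as 100%; AC50 from concentration-response fitted with the Hill equation.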

The nature of assay [6]: Cellular Toxicity (caspase-3) SHSY5Y (AID 657).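 Also: cells exposed to compound for 16 hours at 37 °C.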 The following applies: SH-SY5Y caspase-3 activation, DMSO zero, 10 µM staurosporine = 100%; series mostly up to 91.7 µM. The essentials: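 Luminescent caspase-3/7 readout (aminoluciferin release) in SH-SY5Y cells after 16 h compound exposure in complete medium. Activity scaled between DMSO basal and 10 uM staurosporine as 100%; concentration-response fitted to Hill equation for AC50.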

A short description of assay [7]: Cellular Toxicity (caspase-3) Mesangial (AID 660).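 Also: combined caspase 3 and 7 activity read by Caspase-Glo luminescence; cells exposed to compound for 16 h before the caspase read.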 The following applies: mesangial cells, normalized: DMSO 0%, 100 µM tamoxifen 100%; series mostly up to 91.7 µM. The essentials:
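Concentration-response qHTS: compound-induced rise in caspase 3/7 luminescence in human mesangial cells after 16 h, normalized to DMSO and 100 uM tamoxifen controls.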

Assay [8] is described as follows: Cellular Toxicity (caspase-3) Renal Proximal Tubule (AID 667).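 Also: cells exposed to compound for 16 hours at 37 °C before detection; 0% = DMSO basal and 100% = 10 µM staurosporine.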 The following applies: renal proximal tubule cells; series mostly up to 91.7 µM. The essentials: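 Luminescent caspase 3/7 signal from peptide-aminoluciferin cleavage measures apoptosis in freshly isolated rat kidney proximal tubule cells after 16 h compound exposure. Concentration-response data are normalized to DMSO and 10 uM staurosporine, and AC50 values come from Hill equation fits.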

Assay [9] in a line: Cell Viability - LYMP2-003 (AID 965).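 Also: cells exposed to compounds for 24 h before reading; nearly all actives have a fitted effect of over 50% in size.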 Also: potency is read from the fitted curve at half-maximal effect.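 As to activity change, negative = cytotoxicity: 0% = DMSO only and full effect = 92 µM tetraoctylammonium bromide.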 Particulars: LYMP2-003 lymphoblastoid cell viability; series mostly up to 92.2 µM. The essentials:
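CellTiter-Glo luminescence (cellular ATP) after 24 h compound exposure at 37 C in complete medium; 2500 cells/well, 5 h settling beforehand. Concentration-response fitted to standard Hill equation for AC50. Tetraoctylammonium bromide served as positive control.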

A short description of assay [10]: Cell Viability - LYMP2-011 (AID 969).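 Also: 0% = DMSO only and full inhibition = 92 µM tetraoctylammonium bromide; nearly all actives have a fitted effect of over 60% in size.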 The following applies: LYMP2-011 lymphoblastoid cells viability; series mostly up to 92.2 µM. The essentials:
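Acute toxicity is scored as a concentration-dependent drop in intracellular ATP of a human lymphoblastoid line after 24 hr treatment. Values are AC50s modeled with the Hill equation.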

Assay [11] can be described thus: Cell Viability - LYMP2-013 (AID 970).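 Also: 0% = DMSO only and full inhibition = tetraoctylammonium bromide control; nearly all actives have a fitted effect of over 55% in size.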 Particulars: LYMP2-013 lymphoblastoid cells viability; series mostly up to 92.2 µM. The essentials:
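Acute toxicity was measured in human lymphoblastoid cells (2500/well) exposed to compound titrations for 24 hr, with ATP luminescence (CellTiter-Glo) as read-out and AC50 fitted by Hill equation.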

Assay [12] in a line: Cell Viability - LYMP2-023 (AID 975).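 Also: cellular ATP measured by luciferase luminescence as viability proxy; cells exposed to compound for 24 hours at 37 °C; plate controls were DMSO only for no effect and 92 µM tetraoctylammonium bromide control for full effect; nearly all actives have a fitted effect of over 55% in size.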 Particulars: LYMP2-023 lymphoblastoid cell viability; series mostly up to 92.2 µM. The essentials: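 Concentration-dependent drop in intracellular ATP measures acute cytotoxicity in a human lymphoblastoid line treated for 24 hours in complete culture medium. AC50 values are taken from Hill-equation fits of qHTS data.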
Assay [13] in a line: Cell Viability - LYMP2-010 (AID 981).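 Also: cells exposed to compound for 24 hours at 37 °C; nearly all actives have a fitted effect of over 55% in size.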 Also: potency is read from the fitted curve at half-maximal effect. Particulars: LYMP2-010 lymphoblastoid cell viability, qHTS; series mostly up to 92.2 µM. The essentials: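 Acute toxicity is scored as a concentration-dependent loss of cellular ATP in human lymphoblastoid cells after 24 hr compound exposure in complete medium. Tetraoctylammonium bromide is the positive control.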
Assay [14] in a line: Cell Viability - LYMP2-024 (AID 988).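 Also: cells exposed to compound for 24 hr at 37 °C; plate controls were DMSO only for no effect and 92 µM tetraoctylammonium bromide for full effect; nearly all actives have a fitted effect of over 60% in size.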 The following applies: LYMP2-024 lymphoblastoid cell viability; series mostly up to 92.2 µM. The essentials: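 Acute toxicity is measured as concentration-dependent loss of intracellular ATP in a human lymphoblastoid line treated 24 hours at 37 C. Luciferase luminescence quantifies ATP; AC50 values come from standard Hill-equation modelling.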

Assay [15] addresses Peroxisome proliferator-activated receptor delta (Homo sapiens) (UniProt Q03181). Description: qHTS assay for small molecule agonists of peroxisome proliferator-activated receptor delta signaling (AID 588534; calls by dose curve;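 also: 0% = DMSO basal wells and 100% = positive control agonist at 10 µM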). Particulars: HEK293T PPARdelta-UAS-bla, beta-lactamase ratio, 18 h; series mostly up to 76.7 µM. The essentials:
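Reporter cells were plated and held 5 hrs at 37 C before compounds were added. After 18 hrs at 37 C, CCF4 dye was loaded for 2 hrs at RT and fluorescence measured.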

The target in assay [16] is Vitamin D3 receptor (Homo sapiens) (UniProt P11473). Briefly: qHTS assay for small molecule antagonists of vitamin D receptor signaling (AID 588541; calls by dose curve;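 also: receptor activated by calcitriol during compound treatment; % is scaled to controls: 0 for no effect and ±100 for the full control effect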). Particulars: HEK293T VDR-UAS-bla, beta-lactamase ratio, antagonist mode; series mostly up to 76.7 µM. The essentials: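 VDR-UAS-bla HEK293T cells in 2% charcoal-stripped FBS were stimulated with 1-alpha,25-dihydroxyvitamin D3 (3 nM final) plus compound for 16 h at 37 C. The beta-lactamase CCF4 readout was normalized to 50 nM agonist and DMSO, and Hill fits gave IC50.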
Vitamin D3 receptor (Homo sapiens), sequence (P11473 whole entry, looked up): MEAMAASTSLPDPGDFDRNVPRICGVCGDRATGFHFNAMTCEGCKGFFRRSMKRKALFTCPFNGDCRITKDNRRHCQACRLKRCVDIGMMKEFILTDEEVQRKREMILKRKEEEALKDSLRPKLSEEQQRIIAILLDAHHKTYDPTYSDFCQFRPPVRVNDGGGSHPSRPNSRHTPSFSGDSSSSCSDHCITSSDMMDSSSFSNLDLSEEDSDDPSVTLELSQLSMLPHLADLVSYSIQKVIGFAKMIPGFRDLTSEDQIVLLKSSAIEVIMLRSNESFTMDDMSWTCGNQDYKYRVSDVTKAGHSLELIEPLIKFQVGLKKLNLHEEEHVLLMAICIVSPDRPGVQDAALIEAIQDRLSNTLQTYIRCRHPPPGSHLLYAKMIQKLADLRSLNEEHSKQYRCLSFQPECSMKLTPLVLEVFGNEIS

A short description of assay [17]: qHTS assay for small molecule activators of the p53 signaling pathway (AID 651743; active = well fitted activation curve with a large enough effect in the signal ratio, not every such curve was filed as active; the % refers to the signal ratio; also: % of control where 0% means no effect). The following applies: HCT-116 p53RE-bla, beta-lactamase FRET ratio, 16 h; activation: active compounds read high. The essentials: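 HCT-116 p53RE-bla, 4,000 cells/well; 5 h settle; cpd/DMSO 16 h, 37 C; LiveBLAzer B/G 2 h RT; fluorescence intensity.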
Assay [18] addresses Tumor necrosis factor (Homo sapiens) (UniProt P01375). Description: qHTS assay to identify small molecules that stimulate Tumor Necrosis Factor-alpha (TNF-alpha) secretion (AID 651757; active = well fitted curve in the direction sought with a large enough effect in the signal ratio; the % refers to the signal ratio; also: 0% is about no effect). Particulars: Human cells, HTRF 665/615 ratio; series mostly up to 92.2 µM. The essentials:
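Secreted TNF-alpha from compound-treated THP-1 cells (17 hrs, 37 C) was quantified with a homogeneous time-resolved fluorescence antibody assay.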

Assay [19] can be described thus: qHTS assay for small molecule activators of the human pregnane X receptor (PXR) signaling pathway (AID 720659; call rule not given here; also: 0% is about no effect). Particulars: DPX-2 HepG2 CYP3A4-luciferase, 24 h; series mostly up to 92.3 µM.
A short description of assay [20]: Cell Viability - HUV-EC-C (AID 542).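 Also: cells exposed to compound for 40 hours; % is scaled to controls: 0 for no effect and ±100 for the full control effect; nearly all actives have a fitted effect of over 35% in size.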 Particulars: HUV-EC-C endothelial cell viability, qHTS; series mostly up to 92.2 µM. The essentials:
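Decrease in cellular ATP, quantified by luciferase luminescence, reflects toxicity in normal human vascular endothelial HUV-EC-C cells given compound for 40 hr in complete culture medium. Values are AC50s from concentration-response curves.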

Peroxisome proliferator-activated receptor delta (Homo sapiens), sequence (Q03181 whole entry, looked up): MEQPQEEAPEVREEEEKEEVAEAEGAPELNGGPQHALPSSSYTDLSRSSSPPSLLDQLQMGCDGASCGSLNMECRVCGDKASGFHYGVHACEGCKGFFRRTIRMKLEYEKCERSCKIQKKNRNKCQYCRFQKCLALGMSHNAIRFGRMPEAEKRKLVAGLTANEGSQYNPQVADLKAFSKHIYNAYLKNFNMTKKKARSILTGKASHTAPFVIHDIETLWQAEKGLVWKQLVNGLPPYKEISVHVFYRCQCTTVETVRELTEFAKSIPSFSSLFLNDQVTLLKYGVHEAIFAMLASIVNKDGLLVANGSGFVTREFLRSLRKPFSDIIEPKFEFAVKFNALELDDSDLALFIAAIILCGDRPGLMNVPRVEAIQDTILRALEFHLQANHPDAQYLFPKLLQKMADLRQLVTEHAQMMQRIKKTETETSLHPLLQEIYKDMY
Tumor necrosis factor (Homo sapiens), sequence (P01375 whole entry, looked up): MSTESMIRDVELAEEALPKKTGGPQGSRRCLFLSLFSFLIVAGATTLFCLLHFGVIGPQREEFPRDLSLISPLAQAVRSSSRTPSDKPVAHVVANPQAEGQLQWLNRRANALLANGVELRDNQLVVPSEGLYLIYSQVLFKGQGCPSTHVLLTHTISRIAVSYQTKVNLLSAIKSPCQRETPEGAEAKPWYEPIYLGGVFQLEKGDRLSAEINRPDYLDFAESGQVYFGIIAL

As for `CCOP(=O)(OCC)OCC`, the Potency in assay [1] was above 92 µM. For the same compound, the Potency result in assay [2], in assay [4], in assay [9], in assay [10], in assay [11] and in assay [12] was “inactive” throughout. The Potency entry in assay [13] and in assay [14] was “inactive” each time. The compound was called inactive in [3], in [5], in assay [6], in assay [7], in assay [8] and in assay [15]. The outcome in [16], in [18] and in assay [19] was inactive. For the same compound, the activation in [17] was 2.61% and -1.3%.
`C=CC(=O)OCCO`: the Potency in [2] is 31.6 µM (active); in [9] it was 50.1 µM (active); in assay [13] it was 50.1 µM (active). Further, the Potency entry in assay [20], in assay [4] and in assay [12] was “inactive” each time. The result in [3], in [5], in [6], in assay [7], in assay [8] and in assay [16] was inactive. The outcome in assay [18] and in assay [19] was inactive. Also, the activation in assay [17] was 1.07%.
For the compound `CC(=O)[O-].CC(=O)[O-].CC(=O)[O-].[Cr+3]`, the Potency in [1] is above 92 µM. Besides, the Potency result in assay [20], in assay [4], in assay [9], in assay [10], in assay [11] and in [12] was “inactive” throughout. Moreover, the Potency entry in [13] and in assay [14] was “inactive” throughout. The outcome in assay [3], in assay [6], in assay [7] and in assay [8] was inactive.
`CCOS(C)(=O)=O`: the Potency in [1] is above 92 µM. Moreover, the Potency entry in assay [2], in [20], in assay [4], in assay [10], in assay [12] and in assay [13] was “inactive” throughout. In addition, the Potency entry in [14] is “inactive”. Also, the compound was classed as inactive in assay [3], in assay [8], in assay [15], in assay [16], in assay [18] and in assay [19]. Moreover, the activation in assay [17] is -2.6%.
In the case of `O=[N+]([O-])c1cc(Cl)c(Cl)cc1Cl`, the Potency in assay [1] is above 92 µM. Also, the Potency result in assay [20], in [4], in [9], in assay [10], in [11] and in assay [12] was “inactive” throughout. In addition, the Potency entry in assay [13] and in assay [14] was “inactive” each time. Further, the compound was classed as inactive in [3], in [5], in assay [6], in [7], in assay [8] and in assay [15]. The result in assay [16], in [18] and in assay [19] was inactive.
As to `CCC[N+](=O)[O-]`, the Potency in assay [1] was above 92 µM. In addition, the Potency result in assay [2], in assay [20], in [4], in assay [9], in assay [10] and in [11] was “inactive” in each case. In addition, the Potency entry in [12] and in assay [14] was “inactive” throughout. The compound was called inactive in assay [3], in [5], in assay [6], in assay [8], in assay [15] and in [16]. Also, the result in [18] and in assay [19] was inactive. For the same compound, the activation in assay [17] is -0.809%.
Turning to `O=[N+]([O-])c1ccccc1CCl`, the results for the Potency in assay [1] and in assay [2] were above 92 µM and 12.6 µM (active), respectively. Further, the outcome in assay [3], in assay [5], in assay [6], in assay [7], in assay [8] and in assay [15] was inactive. For the same compound, the result in [16] and in assay [19] was inactive. Further, the Potency result in [4], in [9] and in [12] was “inactive” each time. Besides, the activation in assay [17] is -1.05%.
Turning to `[O-][Cl+]O`, the Potency in [1] is above 92 µM. Further, the Potency entry in assay [2], in assay [20], in assay [9], in assay [10], in assay [11] and in assay [12] was “inactive” throughout. Moreover, the Potency result in [14] is “inactive”. The call in assay [3], in [5], in [6], in assay [7], in assay [8] and in assay [15] was inactive. For the same compound, the result in assay [16] and in [18] was inactive. Besides, in [17], the activation was 0.903%.
Turning to `N#CCCCCC#N`, the Potency in [1] was above 92 µM. The Potency entry in [2], in [20], in assay [4], in [9], in [13] and in assay [14] was “inactive” each time. Further, the call in assay [3], in assay [6], in [15], in assay [16], in assay [18] and in assay [19] was inactive. For the same compound, the activation in [17] is -0.437%.
As to `O=P(OCCCl)(OCCCl)OCCCl`, the Potency in [1] is above 92 µM. In addition, the Potency result in assay [2], in [20], in [4], in assay [10], in assay [11] and in [12] was “inactive” each time. In addition, the Potency result in [13] and in [14] was “inactive” throughout. The call in [3], in assay [5], in assay [7], in assay [8], in [15] and in [16] was inactive. Further, the result in assay [18] and in assay [19] was inactive. In assay [17], the activation is -2.67%.
